The source of these data is PubChem BioAssay AID2685 (National Center for Advancing Translational Sciences (NCATS), 2010).

The whole screen tested about 320,000 compounds, of which about 2,100 (0.66%) were called active. About 53% were inconclusive and are not listed. The call rests on the fitted dose curve; in most records, active means well fitted inhibition curve with a large enough effect in the signal ratio, with a control signal flat (not every such curve was filed as active); inconclusive means small, poorly fitted or top-dose-only effect, or effect the other way, or a change in a side signal; inactive means flat fitted curve, though single readings scatter; the % refers to the signal ratio. This excerpt belongs to a sample that is enriched for actives.
Potency means the concentration at half of the fitted maximal effect.

A short description of this experiment: qHTS Assay for Lipid Storage Modulators in Drosophila S3 Cells.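 On cell number change: cells counted by Cell Tracker Red CMTPX staining in the red channel.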 As to conditions: BODIPY lipid droplet fluorescence, 18-24 h, cells fed with added oleic acid; cell number change: measured here: cell count max response; series mostly up to 46.1 µM. Put shortly: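 Drosophila S3 cells loaded with oleic acid (400 uM, as added) and compounds at several concentrations; lipid droplets imaged by 488-nm laser-scanning cytometry, 500–530 nm intensity and object ratio to cell channel. Percent activity normalized to 20 uM Triacsin C.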
Take `Cc1ccccc1-n1nc(C)c2cc(C(=O)N3CCOCC3)sc21`: the Potency entry is “inactive” and the cell number change was 4.65%.
The like results for `NS(=O)(=O)c1ccc(CNC(=O)/C=C/c2ccccc2)cc1` were, in that order, “inactive” and 2.48%.
On the same counts, the results for `O=C(COC(=O)C1CC2C=CC1C2)NCc1ccccc1Cl` (stereo unspecified) are “inactive” and 9.83%.
Consider `CCOC(=O)c1ccc(-c2csc(NC(=O)CN3CCC(C)CC3)n2)cc1`, for which the Potency is 2.91 µM (active) and the cell number change was 3.78%.
In the case of `CN(C)CCC1CCN(c2cc(C#N)c(C#N)cc2[N+](=O)[O-])CC1`, the Potency result was “inactive” and the cell number change was -1.99%.
Regarding `CC1(OC(=O)C2CCCC2)C(=O)C=C2C=C(c3ccsc3)N(CCCCO)C=C2C1=O` (stereo unspecified), the Potency entry was “inactive” and the cell number change was found to be -2.75%.
Turning to `COc1ccc(CNC(=O)C(C)n2nc(C)c3c(C)n(-c4ccccc4)nc3c2=O)c(OC)c1` (stereo unspecified), the Potency result is “inactive” and the cell number change is 1.47%.
The like results for `CC1CCN(CC(=O)Nc2nc(-c3ccccc3)cs2)CC1` were, in that order, “inactive” and 10.6%.
As for `Cc1cc(C)cc(OCC(=O)OCC(=O)NC2CCCCCCC2)c1`, the Potency entry is “inactive” and the cell number change was -3.74%.
For the compound `CCc1c(C(=O)Nc2ccccc2)c(C)[nH]c(=S)c1C#N`, the Potency entry is “inactive” and the cell number change is 16.5%.
As to `Cc1ccc(S(=O)(=O)N(C)c2ccc(C(=O)NCC(c3ccco3)N(C)C)cc2)cc1` (stereo unspecified), the Potency is 1.64 µM (active) and the cell number change was -16.7%.
On to `COc1ccc(/C=C2\N=C(c3ccccc3)N(c3ccc(C(=O)O)cc3)C2=O)cc1OC`, for which the Potency entry is “inactive”.
As to `C=CCn1c(CCNC(=O)c2ccco2)nc2ccccc21`, the Potency result is “inactive” and the cell number change was 8.97%.
Consider `Fc1ccc(-c2ccc(/C=N\n3cnnc3)o2)cc1Cl`, for which the Potency entry was “inactive”.
As to `Fc1ccc(N/N=C(/c2ccccc2)c2ccccn2)cc1`, the Potency result was “inactive” and the cell number change is 9.54%.
With `Cc1cc(C)c(S(=O)(=O)N2CCN(S(=O)(=O)N3CCOCC3)CC2)c(C)c1`, the Potency entry is “inactive” and the cell number change came to 9.13%.
Turning to `Cn1c(=O)c2c(nc(NCc3ccco3)n2CCc2ccccc2)n(C)c1=O`, the Potency was 11.6 µM (active) and the cell number change is -22.9%.
In the case of `CCNC(=S)N1CCN(c2ccccn2)CC1`, the Potency result was “inactive” and the cell number change is 12.6%.
Turning to `Cc1c(C(=O)n2cnc3ccccc32)cccc1[N+](=O)[O-]`, the Potency result was “inactive” and the cell number change was 23.4%.
On the same counts, the results for `CCc1ccc(-c2cc(C)no2)cc1S(=O)(=O)Nc1ccccn1` are “inactive” and -19.5%.
Turning to `COc1ccc(C2CC(c3ccccc3)=NN2C(=O)COC(=O)CNC(=O)c2ccccc2)cc1` (stereo unspecified), the Potency was 14.6 µM (active) and the cell number change turned out to be 17%.
With `COc1ccccc1NC(=S)NCc1ccc(Cl)cc1`, the Potency entry was “inactive” and the cell number change was 8.81%.
For the compound `CC(C)(C)c1[nH]ncc1[N+](=O)[O-]`, the Potency entry is “inactive” and the cell number change is -8.1%.
With `CCC(=O)Nc1nn(C)c2nc3c(C)cccc3cc12`, the Potency result was “inactive” and the cell number change was -9.14%.
In the case of `CN(C(=O)C1CCOC1)c1nnc(-c2ccncc2)s1` (stereo unspecified), the Potency entry was “inactive”.
`Cc1ccc(SCc2cc(=O)n3[nH]c(C)nc3n2)cc1`: the Potency entry was “inactive”.
Regarding `Cc1ccc(COc2cccc(/C=N/NC(=O)c3nnn(-c4nonc4N)c3C)c2)cc1`, the Potency is 20.6 µM (active) and the cell number change is 50%.
Regarding `COc1cccc(NC(=O)C(=O)NCCC2CCCCN2S(=O)(=O)c2ccccc2)c1` (stereo unspecified), the Potency was 9.2 µM (active) and the cell number change came out at -3.85%.
For `CC(C)Cn1c(CCCNC(=O)c2ccco2)nc2ccccc21`, the Potency entry is “inactive”.
Consider `Cc1c(Cc2ccccc2)c(=O)oc2cc(OCC(=O)N3CCC(C(N)=O)CC3)ccc12`, for which the Potency entry is “inactive” and the cell number change came out at 23.5%.
On the same counts, the results for `CC(=O)Nc1ccc(S(=O)(=O)NC(C)c2nc(-c3ccccc3)no2)cc1` (stereo unspecified) are “inactive” and 16.2%.
Take `CCN(Cc1ccncc1)C(=O)CSc1ccc2ccccc2c1`: the Potency result is “inactive”.
As to `CCOC(=O)/C(=N/Nc1ccc(OC)cc1)N1CCCc2ccccc21`, the Potency entry was “inactive” and the cell number change is -4.8%.
On the same counts, the results for `CS(=O)(=O)c1ccccc1C(=O)N(CCc1ccccc1)Cc1ccccc1` are “inactive” and -4.69%.
For `CCc1ccc(C(=O)Nc2ccc3c(c2)n(C)c(=O)n3C)cc1`, the Potency entry was “inactive” and the cell number change is -19.7%.
As for `O=C(O)c1ccccc1-n1cnnn1`, the Potency entry is “inactive” and the cell number change was -10.9%.
`CC(C(=O)NC1CCCC1)N(c1ccc(Oc2ccccc2)cc1)S(C)(=O)=O` (stereo unspecified): the Potency entry is “inactive” and the cell number change turned out to be 11.4%.
On to `Fc1cccc(CCN2CCNC[C@H]2Cc2cccc3ccccc23)c1`, for which the Potency was 14.6 µM (active).
`COc1ccc(OC)c(NC2=NC3(CCCC3)N=C(N)N2)c1`: the Potency result is “inactive” and the cell number change was -7.97%.
In the case of `Cc1nn(Cc2ccc(C(=O)O)o2)c(C)c1[N+](=O)[O-]`, the Potency result is “inactive” and the cell number change is 19.3%.
Take `CCOc1cc(C(=O)NCC2CCCO2)cc(OCC)c1OCC` (stereo unspecified): the Potency entry was “inactive”.
`O=C(C1CCN(S(=O)(=O)c2ccccc2F)CC1)N1CCN(Cc2ccc3c(c2)OCO3)CC1`: the Potency entry is “inactive” and the cell number change stood at -10.8%.
Consider `CC(=O)Nc1cccc(/C(C)=N/NC(=O)c2ccc(NS(=O)(=O)c3cccs3)cc2)c1`, for which the Potency result is “inactive” and the cell number change is 10.3%.
On the same counts, the results for `CN(CC1CCCO1)S(=O)(=O)c1ccc(C(=O)Nc2ccc3c(c2)OCO3)cc1` (stereo unspecified) are “inactive” and 16.6%.
The like results for `CC(C)CC(=O)Nc1ccc(C(=O)CN2CCN(c3ccc(O)cc3)CC2)cc1` were, in that order, 4.61 µM (active) and -10.4%.
As for `COc1cc(COC(=O)c2cnc(C)cn2)c(OC)cc1Br`, the Potency was 0.517 µM (active) and the cell number change amounted to 4.62%.
On the same counts, the results for `CCS(=O)(=O)Nc1cccc(-c2ccc3nnc(C)n3n2)c1` are “inactive” and -5.54%.
